PubChem BioAssay (EPA / NIEHS)
Inconclusive results are not listed. A structure can be active in one record and inactive in another. The source made the active and inactive calls. The calls were made as follows, unless noted: active = hit-call score of the fitted dose curve at least 0.9, where 1 is the maximum; inactive = score below 0.9.

Assays:
[1] = CCTE_Shafer_MEA_acute_LDH: CCTE's Lactate Dehydrogenase Assay for Cytotoxicity in the Neural Acute Assay, Shafer Lab (AID 2284086; active = hit-call score of the fitted dose curve at least 0.9, where 1 is the maximum;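 also: active means LDH release rises above DMSO vehicle level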)
Method in brief: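 LDH absorbance at 490 nm in medium taken right after 40-min compound exposure; rat primary cortical neuron networks on MEA plates, days post-plating 13 or 15. Increase over DMSO baseline scored as cytotoxicity.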

[2] = CCTE_Shafer_MEA_dev_AB: CCTE's Alamar Blue Assay for Cytotoxicity in the Neural Network Formation Assay, Shafer Lab (AID 2284083; active = hit-call score of the fitted dose curve at least 0.9, where 1 is the maximum;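 also: twelve days of exposure from plating with re-dosing on DIV 5 and 9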)
Method in brief: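 Primary rat cortical neurons on PEI-coated 48-well MEA plates, 1.5 x 10^5 cells/well in laminin drop; compound exposure from day 0 of plating for twelve days, renewed at medium changes on DIV 5 and 9. Viability read as resazurin reduction by fluorescence, relative to DMSO.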

[3] = CCTE_Shafer_MEA_dev_mutual_information_norm: CCTE's Neural Network Formation Assay for Mutual Information Normalization, Shafer Lab (AID 2284091);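 as to AC50: mutual information between electrodes summarised as area under curve across four recording days; potency is for a decrease in mutual information relative to DMSO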
Method in brief: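 Exposure of primary rat cortical neurons began at plating and ran to DIV 12, with full media and treatment renewal after DIV 5 and 9 recordings. Mutual information AUC (DIV 5–12) was analysed for loss versus DMSO.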

[4] = CCTE_Shafer_MEA_dev_correlation_coefficient_mean: CCTE's Neural Network Formation Assay for Mean Correlation Coefficient, Shafer Lab (AID 2284093);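 as to AC50: well mean pairwise spike train correlation integrated as AUC over recording days 5 to 12; potency fitted for loss of correlation relative to DMSO vehicle wells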
Method in brief: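 Spontaneous activity recorded on days 5, 7, 9 and 12 post-plating; pairwise spike correlations are averaged across active electrodes and collapsed to an area-under-curve. Rat cortical cultures are dosed from plating through 12 days, with compound renewed at media changes.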

[5] = UKN2_HCS_IMR90_neural_migration: University of Konstanz (UKN) Leist Lab Neural Crest Cell Migration Assay in human induced IMR90 Pluripotent Stem Cells (UKN2) (AID 2284204); conditions: actives raise or lower the signal
Method in brief: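 Using a 96-well stopper format with PLO/laminin/fibronectin coating, neural crest cells from iPSC migrate in cytokine-supplemented N2-S medium; after 24 h, chemicals are applied for a further 24 h, then cells are imaged after dye staining.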

[6] = IUF_NPC1b_proliferation_BrdU_72hr: Leibniz Research Institute for Environmental Medicine (IUF) 72-hour Neural Progenitor Cell Bromodeoxyuridine (BrdU) Proliferation Assay (NPC1b) (AID 2284207)
Method in brief: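 Neural progenitor spheres of human fetal origin are treated for three days; BrdU added for the last 16 h is quantified by luminescence ELISA, with DMSO as baseline and EGF/FGF omission as positive control.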

[7] = IUF_NPC1a_proliferation_area_72hr: Leibniz Research Institute for Environmental Medicine (IUF) 72-hour Neural Progenitor Cell Proliferation Area Assay (NPC1a) (AID 2284208)
Method in brief: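 Measured in 3D suspension: each well held one primary hNPC sphere grown with EGF and FGF at pH 7.2-7.6. Compound stayed on for 72 h, then area was imaged; spheres lacking growth factors defined reduced proliferation.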

[8] = IUF_NPC1_viability_72hr: Viability Assessment at 72 hours in the Leibniz Research Institute for Environmental Medicine (IUF) Neural Progenitor Cell Proliferation Assay (NPC1) (AID 2284209)
Procedure: IUF_NPC1 is a cell-based, multiplexed assay that uses hNPC, a human primary neural progenitor cells, with measurements taken at 72 hours after chemical dosing in a 96-well plate. Human neural progenitor cells (hNPC) are generated from human fetal brain cortex at gestational week (GW) 16-19. Grown in suspension culture and under proliferative conditions (proliferation media and growth factors), these cells represent neural progenitor cell proliferation. In the NPC1 assay, hNPC's are exposed to the test compound for 72h. Cell proliferation is assessed as an increase in sphere area using automated phase contrast imaging and as incorporation of Bromodeoxyuridine (BrdU) during DNA synthesis using a luminescence-based cell proliferation ELISA. In parallel, the cell viability is assessed using an alamar blue viability assay and the cytotoxicity using a lactate dehydrogenase dependent membrane integrity assay.IUF_NPC1_viability_72hr is one of 4 assay components measured from the IUF_NPC1 assay. It is designed to measure cell viability assessed as mitochondria-dependent reduction of resazurin to resorufin using the alamar blue cell viability assay. Viability is measured as a fluorescence signal (relative fluorescence unit) in a multiplate reader. Data from the IUF_NPC1_viability component was analyzed at the endpoint IUF_NPC1_viability in the positive analysis fitting direction relative to DMSO as the negative control and baseline of activity. Using a type of viability reporter, gain or loss-of-signal activity can be used to understand viability effects.
After the cell expansion period, the cells are cultured for up to four weeks in which they are passaged every week. Between one to three days after passaging, depending on the size chosen for passaging, spheres at a size of 0.3 mm are used in the assay. For the assessment of neural progenitor cell proliferation, the spheres are plated in poly-Hema coated 96-well U-bottom plates filled with proliferation medium containing growth factors (EGF and FGF). One 0.25 - 0.35 mm big sphere is plated in the middle of each well. Within 3 days NPCs proliferate and grow in size. Cultivation during the test method is performed at 37C and 5% CO2 at a pH of 7.2-7.6. As a positive control, spheres are cultivated in the absence of growth factors (EGF and FGF), which dramatically reduces proliferation. Exposure starts on the plating day (day 0) and is continued over three days, without chemical renewal, until the experiment is terminated. The assay is terminated by the assessment of cell viability, cytotoxicity, and proliferation by BrdU. All endpoints are generated from the same experimental run and from each well/sphere in the 96-well plate.

[9] = UKN5_HCS_SBAD2_neurite_outgrowth: University of Konstanz (UKN) Leist Lab Neurite Outgrowth Assay in human iPSC-derived immature Dorsal Root Ganglia Neurons (UKN5) (AID 2284070); conditions: actives raise or lower the signal
Method in brief: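 Cryopreserved SBAD2 peripheral neurons were seeded at 100.000 cells/cm2 in N2-S/KSR medium containing CHIR99021, SU5402 and DAPT, then exposed to compounds for 24 h. Neurite area from calcein-AM high-content imaging was fitted bidirectionally against DMSO.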

[10] = UKN4_HCS_LUHMES_neurite_outgrowth: University of Konstanz (UKN) Leist Lab Neurite Outgrowth Assay in human LUHMES cells (UKN4) (AID 2284206); conditions: actives raise or lower the signal
Method in brief: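 Read-out: calcein-AM neurite area by high-content fluorescence imaging, with Hoechst H-33342 viability counterstain, after 24 h chemical exposure of day-2 differentiated LUHMES cells. Activity fitted bidirectionally against DMSO baseline.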

SMILES: CCCCOCCOCCO
- outcome [1]: inactive

SMILES: CC(=O)c1ccc(C)cc1
- outcome [1]: inactive

SMILES: c1ccc(OCCOc2ccccc2)cc1
- outcome [1]: inactive

SMILES: CC(C)(CO)CO
- outcome [1]: inactive

SMILES: CC/C(=C(\c1ccccc1)c1ccc(OCCN(C)C)cc1)c1ccccc1
- AC50 [2]: 5 µM (active)
- AC50 [3]: 0.196 µM (active)
- AC50 [4]: 3.76 µM (active)

SMILES: CCn1cc(C(=O)O)c(=O)c2ccc(C)nc21
- outcome [1]: inactive

SMILES: CCCO[Si](OCCC)(OCCC)OCCC
- outcome [1]: inactive

SMILES: CCCCC(CC)COC(=O)COc1ccc(Cl)cc1C (centres undefined)
- outcome [3]: inactive
- outcome [4]: inactive
- outcome [5]: inactive
- AC50 [6]: 0.0137 µM (active)
- outcome [7]: inactive
- outcome [8]: inactive

SMILES: O=C(c1ccc(OCCN2CCCCC2)cc1)c1c(-c2ccc(O)cc2)sc2cc(O)ccc12
- outcome [1]: inactive

SMILES: C[C@]12CC[C@@H]3c4ccc(O)cc4CC[C@H]3[C@@H]1CC[C@@H]2O
- AC50 [2]: 6.6 µM (active)
- outcome [2]: inactive
- outcome [3]: inactive
- outcome [4]: inactive

SMILES: N[C@@H](CCC(=O)O)C(=O)O
- outcome [2]: inactive
- outcome [1]: inactive
- outcome [3]: inactive
- outcome [4]: inactive
- outcome [6]: inactive
- outcome [7]: inactive
- outcome [8]: inactive

SMILES: c1ccc2scnc2c1
- outcome [3]: inactive
- outcome [4]: inactive
- outcome [5]: inactive
- AC50 [6]: 10 µM (active)
- outcome [7]: inactive
- outcome [8]: inactive

SMILES: CC(C)Cc1ccc(C(C)C(=O)O)cc1 (centres undefined)
- outcome [9]: inactive
- AC50 [2]: 2.98 µM (active)
- AC50 [3]: 3.62 µM (active)
- outcome [4]: inactive
- outcome [5]: inactive
- outcome [10]: inactive
- outcome [6]: inactive
- outcome [7]: inactive
- outcome [8]: inactive

SMILES: N#CCCNCCC#N
- outcome [3]: inactive
- outcome [4]: inactive
